Hits are enriched below; roughly 15% of the tested compounds scored in any of these assays.
ELG1 repair inh – ELG1-dependent DNA repair inhibition. HEK293T ELG1-luciferase reporter, luminescence, 16 h; DNA damage induced by 5-fluorouridine. Potency, µM (doses to about 46.1 µM), for the others: at the top dose activity change, negative = inhibition, usual class: inhibitors. actives 2.3% (n = 330,000). AID 504467; also: nearly all actives have a fitted effect of over 55% in size
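Cells (2,000 per well) received 5-fluorouridine plus test compound or DMSO and were incubated 16 hr at 37 °C, 5% CO2. Luciferase activity was read by luminescence 30 min after ONE-Glo addition; signal suppression marked inhibition of damage-induced ELG1 function.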
Gal4-VP16 FLuc – Gal4-VP16 reporter inhibition counter-screen; Potency, µM (series often up to 53.6 µM), for inactives: top-dose activity, negative = inhibition, hits mostly inhibitors; actives 3.5% (n = 310,000); Drosophila S2 Gal4-VP16 UAS-luciferase, luminescence, 20 h;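 also: Gal4-VP16 expression switched on by copper sulfate through the metallothionein promoter; nearly all actives have a fitted effect of over 50% in size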
TDP1 cell CPT – growth inhibition of DT40 Tdp1-/-;hTDP1 cells with camptothecin (screen for TDP1 inhibitors); chicken DT40 Tdp1-/-;hTDP1 cells + 20 nM CPT, ATP luminescence, 48 h; Potency, µM (doses to about 46.2 µM), without a hit: at the highest dose activity change, negative = growth inhibition, usual class: inhibitors; actives 12% (n = 420,000); AID 686979; also: nearly all actives have a fitted effect of over 55% in size
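Chicken DT40 Tdp1-/- cells stably complemented with human TDP1 were seeded at 400 cells/well in medium containing 20 nM camptothecin, exposed to pin-transferred compounds, and grown at 37 °C for at least 48 hr. Viability was read as ATP luminescence.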
RORg inh – blocks mouse ROR gamma transcriptional activity; P51450; Drosophila S2 Gal4-RORgamma UAS-luciferase reporter, 20 h; Potency, µM (highest dose often 53.6 µM), for the others: top-dose activity change, negative = inhibition, hits mostly inhibitors; actives 5.4% (n = 310,000); also: nearly all actives have a fitted effect of over 60% in size
Target sequence (P51450 whole entry, looked up, the tested form may be a part): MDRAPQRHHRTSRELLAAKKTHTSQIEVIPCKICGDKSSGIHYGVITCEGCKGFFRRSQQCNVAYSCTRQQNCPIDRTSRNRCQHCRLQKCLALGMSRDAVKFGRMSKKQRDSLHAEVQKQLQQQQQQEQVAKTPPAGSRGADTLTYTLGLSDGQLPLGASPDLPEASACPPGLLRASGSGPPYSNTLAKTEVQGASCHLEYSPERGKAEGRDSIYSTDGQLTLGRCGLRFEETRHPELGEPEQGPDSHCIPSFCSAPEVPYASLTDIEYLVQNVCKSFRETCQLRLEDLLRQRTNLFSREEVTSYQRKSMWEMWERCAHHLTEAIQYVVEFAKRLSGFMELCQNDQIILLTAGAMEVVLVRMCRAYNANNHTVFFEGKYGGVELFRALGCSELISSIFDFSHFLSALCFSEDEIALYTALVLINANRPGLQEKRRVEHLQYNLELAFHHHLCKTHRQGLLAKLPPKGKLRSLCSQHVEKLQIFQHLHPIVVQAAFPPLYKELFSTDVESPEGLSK
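Compounds are pin-transferred onto Drosophila Schneider cells expressing a copper-inducible Gal4–ROR gamma transactivation domain fusion. After 1 hr, copper sulfate is added to 700 uM final; luciferase is read 20 hr later.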
12-LOX inh – inhibitors of human 12S-lipoxygenase ALOX12 | purified 12hLO, xylenol orange hydroperoxide absorbance | actives 1.1% (n = 580,000) | Potency, µM (doses to about 108 µM), for inactives: at the highest dose activity change, negative = inhibition, most hits filed as inhibitors | AID 1671190
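Purified human 12hLO at 150 nM in 25 mM Hepes, 0.01% Triton X-100, pH 7.0, preincubated 15 min at room temperature with compound. Reaction started with 40 uM arachidonic acid, 30 min at room temperature. Hydroperoxide measured by Fe-xylenol orange, 573/405 nm absorbance ratio.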
TDP1 cell noCPT – qHTS for Inhibitors of human tyrosyl-DNA phosphodiesterase 1 (TDP1): qHTS in cells in absence of CPT. DT40 Tdp1-/- hTDP1 cells, no CPT, ATP luminescence, 48 h. Potency, µM (top dose mostly 46.2 µM), for inactives: top-dose activity change, negative = growth inhibition, hits mostly inhibitors. actives 15% (n = 420,000). AID 686978, 2013; also: nearly all actives have a fitted effect of over 55% in size
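Camptothecin absent (DMSO only). Human TDP1-complemented DT40 knockout cells, 400 cells/well, 37 °C for minimum 48 hr; ATP measured via CellTiter-Glo, 30 min dark incubation, luminescence.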
The depositor's hits bear a star; ? = inconclusive; . = no result shown; [ ] = dose if it differs, or a comment. Calls follow the shape of the dose curve; as a rule, active = well fitted curve in the direction sought with a large enough effect; inconclusive = small, poorly fitted or top-dose-only effect, or another doubt; inactive = no such curve, though single readings can be large; an effect the other way counts as inactive or inconclusive. % is scaled to controls: 0 for no effect and ±100 for the full control effect; potency is read from the fitted curve at half-maximal effect.

SMILES | ELG1 repair inh | Gal4-VP16 FLuc | TDP1 cell CPT | RORg inh | 12-LOX inh | TDP1 cell noCPT
CCC1CCCCN1S(=O)(=O)c1ccc(NC(=O)c2ccncc2)cc1 (configuration not stated) | 5.17µM* | ? | 16.4µM* | 40.2% | 244.7% | 11.6µM*
CCc1ccc2c(CN3C(=O)C(=O)N(C4CCCC4)C3=O)cc(=O)oc2c1 | . | . | . | . | -27.7% | .
Cc1ccc(CNC(=O)CSc2c(C(C)C)cnc3c2c(=O)n(C)c(=O)n3C)cc1 | . | . | 14.6µM* | . | ? | 25.9µM*
CCOc1ccc(CN(CCO)CCO)cc1[N+](=O)[O-] | -3.4% | -9.4% | -1.4% | -25.9% | 10.3% | -3.5%
Cc1ccccc1S(=O)(=O)N1CCCC(CCC(=O)NC2CC2)C1 (configuration not stated) | . | . | . | . | 33.1% | .
Cc1cc2c(c(SCC(=O)Nc3ccc(F)cc3)n1)C(=O)OC2 | . | . | . | . | -31.1% | .
COc1cccc(/C=C2\SC(=S)N(CCC(=O)N3CCCCC3CCO)C2=O)c1 (configuration not stated) | -3.7% | -29.4% | 13µM* | ? | -10.8% | 18.4µM*
COc1ccc(C)cc1NS(=O)(=O)c1cc(-c2cnc(C)o2)ccc1C | . | . | . | . | 3.9% | .
O=C(COc1ccccc1Cl)NCC1(N2CCOCC2)CCCCC1 | . | . | 20.6µM* | . | ? | 14.6µM*
Cc1ccc(CN2CCN(C(=O)CCC(=O)Nc3nnc(C(C)C)s3)CC2)c(C)c1 | 2.5% | 0.0% | ? | 20.3% | -7.0% | ?
COc1ccc(-c2nn(-c3ccccc3)cc2C(=O)N(C)CC(=O)Nc2ccccc2Br)cc1 | . | . | 23.1µM* | . | -3.8% | ?
Cc1ccc(C)c2sc(NC(=O)c3nc4ccccc4s3)nc12 | -3.1% | 1µM* | ? | 1µM* | 26.6% | ?
Cc1onc(-c2c(Cl)cccc2Cl)c1C(=O)N1CCCc2ccccc21 | ? | 1.8% | 20.6µM* | -8.1% | 14.4% | 20.6µM*
CC(=O)c1ccc(N2C(=O)N(CC(=O)c3ccc(F)cc3)c3ccccc3S2(=O)=O)cc1 | . | . | -22.9% | . | 4.0% | ?
Cc1cc(C)c(NC(=O)CSc2nnc(Cc3cccn3C)n2-c2ccc(F)cc2)c(C)c1 | -9.8% | -6.0% | ? | 28.2% | 3.5% | -16.5%
COc1ccc2c(c1)CC(C1(O)C(=O)N(C)c3ccccc31)C2=O (configuration not stated) | -1.3% | -1.1% | ? | -15.6% | 0.0% | ?
N#Cc1nc(COc2ccc(Br)cc2)oc1N1CCCCCC1 | 0.8% | 7.4% | 14.6µM* | ? | ? | 16.4µM*
CCc1ccc(-c2cc(C(=O)NCCc3ccccc3)c3ccccc3n2)cc1 | . | . | . | . | 16.8% | .
CC(=O)Nc1cccc(C2=CC(c3ccco3)n3ncnc3N2)c1 (configuration not stated) | 13.5% | -13.7% | . | 6.31µM* | . | .
CCn1c2ccccc2c2cc(NC(=O)COc3ccc(OC)cc3)ccc21 | -2.4% | 4.6% | ? | 13.8% | 4.8% | ?
CC(C)N1CC2(C1)C(=O)N(C)C(=O)[C@@H]1C[C@@H](O)CN12 | . | . | . | . | -1.1%[176 µM] | .
CCn1cc(C2=NCC(C)O2)c2ccccc21 (configuration not stated) | -0.3% | ? | ? | 17.8µM* | -18.4% | -24.4%
CC(C)c1cccc(NC(=O)CN2C(=O)NC3(CCCCC3)C2=O)c1 | . | . | . | . | 28.4% | .
CCOc1ccc2nc(N3CCCC(C(=O)NCCc4ccc(C)cc4)C3)sc2c1 (configuration not stated) | . | . | 11.6µM* | . | 4.1% | 14.6µM*
O=c1c(Cl)c(Cl)cnn1-c1ccccc1 | 18.4µM* | 11.2µM* | 2.91µM* | 10µM* | -3.0% | 3.26µM*
SMILES | ELG1 repair inh | Gal4-VP16 FLuc | TDP1 cell CPT | RORg inh | 12-LOX inh | TDP1 cell noCPT
Cc1ccc2[nH]c3c(=O)n(CC(=O)N(CCN(C)C)Cc4ccccc4)ncc3c2c1 | . | . | ? | . | ? | 23.1µM*
COc1ccccc1NC(=O)CSc1nc2c(oc3ccccc32)c(=O)n1-c1ccccc1F | . | . | 13µM* | . | -21.5% | 9.2µM*
O=C(c1cc2nc(-c3ccco3)cc(C(F)(F)F)n2n1)N1CCN(Cc2ccccc2)CC1 | ? | -4.3% | 18.4µM* | 30.9% | 2.1% | ?
Cc1cc(C)c2c(c1)N[C@H](c1cccs1)[C@@H]1CCO[C@H]21 | 1.3% | 26.7% | -20.7% | 26.2% | 199.5% | ?
CCOC(=O)C1=CCN(S(=O)(=O)c2ccc(C)cc2)C1c1ccc(CC)cc1 (configuration not stated) | . | . | ? | . | 0.1% | 18.4µM*
CN1CCCC2(CCN(C(=O)Cc3cccc4ccccc34)C2)C1=O (configuration not stated) | . | . | . | . | 59.7% | .
CCc1nc(C)c(C(=O)NCc2cccnc2Oc2ccc(F)c(F)c2)o1 | . | . | . | . | 17.9% | .
O=C1NCCCCCCN(C(=O)c2ccncc2)[C@H]2C[C@H](c3nc(Cc4ccccc4)no3)C[C@@H]12 | . | . | . | . | 6.6% | .
CC1CCN(c2csc3ccc(F)cc3c2=O)CC1 | . | . | -8.0% | . | 3.1% | ?
NC(CCc1ccccc1)c1csc(Nc2ccc(C(=O)NCCCO)cn2)n1 (configuration not stated) | . | . | -29.5% | . | 4.5% | -22.5%
CCCc1sc(N2CCCC(C(N)=O)C2)nc1-c1ccccc1 (configuration not stated) | -6.0% | 0.1% | ? | 29.8% | -0.7% | 18.4µM*
Cc1ccc2[nH]c3c(=O)n(CC(=O)N(C)c4cc(Cl)ccc4C)ncc3c2c1 | . | . | 18.4µM* | . | -25.8% | 14.6µM*
O=C(/C=C/c1cccc(Cl)c1Cl)NC(C1CC1)C1CC1 | . | . | . | . | -2.3% | .
COc1cc(S(=O)(=O)Nc2ccc3ccccc3c2)ccc1NC(C)=O | . | . | . | . | -30.4% | .
O=C(NC1CCCCC1)Oc1cc2oc(=O)sc2cc1Br | ? | -29.7% | 16.4µM* | 0.0% | ? | ?
O=C(CCc1cccnc1)N1CC[C@@H](c2ccc3ccccc3c2)[C@H](O)C1 | . | . | . | . | 37.4% | .
CC(C)Cn1c(-c2csc3c2CCCC3)n[nH]c1=S | -7.5% | 5.01µM* | -20.1% | 2.82µM* | ? | ?
CN(C)S(=O)(=O)N1CCC(Oc2ccc(C(=O)N3C[C@@H]4CCC[C@H]3C4)cc2)CC1 | . | . | 16.4µM* | . | -12.9% | ?
N#Cc1ccc(/C=N/Nc2cccc(Cl)c2)cc1 | . | . | . | . | 2.51µM* | .
CCCCC(=O)NNC(=S)NC(=O)CCC | ? | ? | ? | 10µM* | -22.8% | ?
O=C1NCCCCCCN(C(=O)c2cccs2)[C@H]2CCCC[C@@H]12 | . | . | . | . | 5.0% | .
CCn1cc(CN(CCOC)Cc2cccs2)ccc1=O | . | . | . | . | 55.8% | .
COc1ccccc1N1CCN(c2ccc(-c3nc(-c4ccccc4C)no3)cc2[N+](=O)[O-])CC1 | . | . | 0.1% | . | -20.9% | 9.8%
Cc1ccccc1CC1(CO)CCCN(C(=O)c2ccc3ncccc3c2)C1 (configuration not stated) | 14.6% | 3.7% | 6.51µM* | 7.2% | 25.1% | 14.6µM*

From PubChem
